Screening data (PubChem BioAssay)
FUS yeast rescue = FUS proteinopathy suppression in yeast; S. cerevisiae FUS-expressing, growth rescue, OD600, 24 h; Potency, µM (titrated, usually from 76.6 µM), most hits filed as activators; hit rate 0.24% among 390,000; AID 1347120;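 further: plate controls were DMSO vehicle for no effect and reference control for full effect; nearly all actives have a fitted effect of over 55% in size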
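Steps: raffinose overnight preculture; dilution to OD 0.005 in 2% galactose minimal medium; compound addition (concentration series); 24hr at 30C, 99% humidity; absorbance read at 600 nm.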
aSyn rescue = alpha-synuclein toxicity inhibition in yeast; Potency, µM (series often up to 46.1 µM), for inactives: at the top dose growth rescue (activation), usual class: activators; hit rate 0.14% among 370,000; Yeast expressing alpha-synuclein, growth rescue, BacTiter-Glo, 24 h; further: % of control where 0% means no effect; nearly all actives have a fitted effect of over 65% in size
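Galactose-induced alpha-syn yeast (OD600=0.02, raffinose-pregrown) + pinned cpd, 24 hr, 30 deg C; growth by BacTiter-Glo luminescence. Growth restoration scores as activation.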
TDP43 rescue = inhibitors of TDP-43 toxicity in yeast. TDP-43 expressing yeast growth rescue, BacTiter-Glo, 24 h. hit rate 1.8% among 410,000. AID 652104. Potency, µM (doses to about 46.1 µM), for inactives: at the top dose growth rescue (activation), actives largely listed as activators; further: % of control where 0% means no effect; nearly all actives have a fitted effect of over 50% in size
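Cell-based yeast growth screen: TDP-43 expression induced in galactose, inoculum OD600=0.02 after raffinose pregrowth to mid-log. Read-out BacTiter-Glo luminescence at 24 hr, 30 deg C; inhibition of toxicity seen as signal increase.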
Abeta rescue = A-beta toxicity reversal in yeast; Potency, µM (top dose mostly 46.1 µM), usual class: activators; hit rate 0.063% among 410,000; yeast expressing A-beta42, growth rescue, OD600, 48 h; response scale: 0% DMSO, 100% iron-clioquinol control; further: nearly all actives have a fitted effect of over 55% in size
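Yeast growth medium received pinned compounds, then yeast cells expressing toxic A-beta were added; plates incubated at 30 C for 48 hr. Growth read as absorbance at 600 nm, normalized to DMSO and equimolar FeCl3 plus clioquinol controls.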
The depositor's hits bear a star; [ ] = remark or other dose. In the library only some 2.1% were active in any assay of this set; here they are far more common. The call rests on the fitted dose curve; in most records, active means well fitted curve in the direction sought with a large enough effect; inconclusive means small, poorly fitted or top-dose-only effect, or another doubt; inactive means no such curve, though single readings can be large; an effect the other way counts as inactive or inconclusive. Potency means the concentration at half of the fitted maximal effect.

Screening CCc1nnc(NC(=O)c2nc(S(=O)(=O)Cc3cccc(C)c3)ncc2Cl)s1 returned FUS yeast rescue inactive, aSyn rescue 16.6%, TDP43 rescue 11.2µM* and Abeta rescue inactive.
For CCCCC(=O)Nc1nnc(S(=O)(=O)N(C)Cc2ccc(Cl)cc2)s1 the results were FUS yeast rescue inactive, TDP43 rescue 6.9% and Abeta rescue inactive.
Cc1cc(C)c(NS(=O)(=O)c2ccc(-c3cnc(C4CC4)o3)cc2)c(C)c1 was read as FUS yeast rescue inactive, TDP43 rescue inconclusive and Abeta rescue 12.6µM*.
`O=C1c2ccccc2NC(c2ccccc2O)N1Cc1ccco1` (stereo not drawn) gave aSyn rescue 12.4%.
`CCN(C(=O)c1cc2c(=O)n3cccc(C)c3nc2s1)C1CCCCC1` gave FUS yeast rescue inactive, aSyn rescue 3.3%, TDP43 rescue inconclusive and Abeta rescue inactive.
For Cc1ccc(/C=N/Nc2nc(C(C)(C)C)cs2)o1 the results were FUS yeast rescue inactive, aSyn rescue 0.9%, TDP43 rescue 12.9% and Abeta rescue inactive.
For Clc1ccc(COn2c(-c3ccccc3)nc3ccccc32)cc1 the results were FUS yeast rescue inactive, aSyn rescue -19.1%, TDP43 rescue 17.8µM* and Abeta rescue inactive.
Screening O=C(NCc1ccccc1F)C(=O)NCC(c1ccc2c(c1)OCO2)N1CCOCC1 (stereo not drawn) returned FUS yeast rescue inactive, TDP43 rescue 16.4% and Abeta rescue inactive.
`CCS(=O)(=O)NCCc1csc(-c2ccccc2)n1` gave FUS yeast rescue inactive, aSyn rescue -1.9%, TDP43 rescue -7.1% and Abeta rescue inactive.
Screening CC(C)NC(=S)N/N=C/c1cccs1 returned FUS yeast rescue inactive, aSyn rescue -7.5%, TDP43 rescue 9.5% and Abeta rescue inconclusive.
For S=C(Nc1ccccc1)Nc1ccccc1-n1cccc1 the results were FUS yeast rescue inactive, aSyn rescue 16.4%, TDP43 rescue inconclusive and Abeta rescue 12.6µM*.
CCOC(=O)[C@@]12CCCC3=C1N(CCC3)C(=O)[C@H]2CC(=O)N1CCSCC1 was read as FUS yeast rescue inactive.
Screening COC(=O)[C@]12C[C@H](CC(=O)NCc3ccc(OC)c(OC)c3)C(=O)N(Cc3ccc(Cl)cc3Cl)C1=C[C@H](C(C)C)O[C@@H]2C1CC1 returned FUS yeast rescue 28.2µM*.
For CC(=O)Nc1ccccc1OCC(=O)c1cc(C)n(Cc2cccs2)c1C the results were FUS yeast rescue inactive, aSyn rescue -10.0%, TDP43 rescue 22.4µM* and Abeta rescue inactive.
O=C(N/N=C/C=C/c1ccccc1)NC1CCCCC1 was read as FUS yeast rescue inactive, aSyn rescue inconclusive, TDP43 rescue 17.8µM* and Abeta rescue inconclusive.
Screening Cc1ccc(C2=CC(=O)C[C@H](c3ccc4c(c3)OCO4)C2)cc1 returned FUS yeast rescue inactive, aSyn rescue 8.3%, TDP43 rescue 12.6µM* and Abeta rescue inactive.
Screening CC(C)Oc1ccc(/C=C/C(=O)NCC2COc3ccccc3O2)cc1 (stereo not drawn) returned FUS yeast rescue inactive, aSyn rescue 2.4%, TDP43 rescue 17.8µM* and Abeta rescue inconclusive.
For COc1ccc(Cl)cc1NC(=O)c1c(NCc2cccs2)sc2c1CCC(C)C2 (stereo not drawn) the results were FUS yeast rescue inactive, TDP43 rescue 26.5% and Abeta rescue inactive.
For O=[N+]([O-])c1ccccc1NCCNS(=O)(=O)c1ccc(Cl)cc1 the results were aSyn rescue 15.1%, TDP43 rescue 11.2µM* and Abeta rescue inactive.
For O=S(=O)(NCCSc1ccc(Cl)cc1)c1ccc(F)cc1 the results were FUS yeast rescue inactive, aSyn rescue 23.1%, TDP43 rescue 14.1µM* and Abeta rescue inactive.
CN(C)c1oc(-c2ccc(COc3ccccc3)o2)nc1C#N was read as FUS yeast rescue inconclusive, TDP43 rescue inconclusive and Abeta rescue inactive.
Screening c1ccc(-c2cc3c(N4CCN(c5ccccc5)CC4)ncnc3s2)cc1 returned FUS yeast rescue inactive, aSyn rescue 9.3%, TDP43 rescue 28.2µM* and Abeta rescue inactive.
For COc1ccc([C@H]2CC(=O)C=C(c3cccc(Cl)c3)C2)cc1OC the results were FUS yeast rescue inactive, aSyn rescue 10.1%, TDP43 rescue 22.4µM* and Abeta rescue inactive.
COc1ccccc1CNC(=O)c1ccc2nc(N3CCOCC3)sc2c1 was read as FUS yeast rescue inactive, aSyn rescue 0.4%, TDP43 rescue 22.4µM* and Abeta rescue inactive.
Screening COc1ccc2oc(C(=O)N3CCN(S(=O)(=O)c4ccc(F)cc4)CC3)c(C)c2c1 returned FUS yeast rescue inactive, aSyn rescue 1.9%, TDP43 rescue inconclusive and Abeta rescue inactive.
COc1ccc(CSc2ncnc3sccc23)cc1F was read as FUS yeast rescue inactive, aSyn rescue 1.8%, TDP43 rescue 12.6µM* and Abeta rescue inactive.
Screening COc1ccc(CCNc2ncnc3c2c(-c2ccccc2)cn3-c2ccc(F)cc2)cc1OC returned FUS yeast rescue inconclusive, TDP43 rescue inconclusive and Abeta rescue inactive.
`COCCCNC(=O)C[C@H]1C[C@@]2(C(=O)OC)C(=C[C@H](C(C)C)O[C@@H]2C2CC2)N(Cc2ccc(Cl)cc2Cl)C1=O` gave FUS yeast rescue 28.2µM*.
For CC(C)(C)c1ccc(NC(=O)COC(=O)c2ccccc2OCC(=O)Nc2ccc(Br)cc2)cc1 the results were aSyn rescue -3.6%.
Screening CCCOc1ccc(N/C=C/C(=O)c2ccc(OC)c(OC)c2)cc1 returned FUS yeast rescue inactive, aSyn rescue 16.0%, TDP43 rescue 6.4% and Abeta rescue inactive.
CCOC(=O)c1cccc(NC(=O)[C@H](CSCc2ccccc2)N2Cc3ccccc3C2=O)c1 was read as FUS yeast rescue inactive, TDP43 rescue 18.8% and Abeta rescue inactive.
For c1ccc2cc3[nH]c(CNc4nc(N5CCOCC5)nc5c4ncn5-c4ccsc4)nc3cc2c1 the results were FUS yeast rescue 14.1µM*.
CC(=O)Nc1ccc2nc3c(=O)[nH]c(=O)[nH]c3nc2c1 was read as aSyn rescue 6.1%.
`Cc1ccc(S(=O)(=O)NCCc2nnc3ccc(SCc4ccc(F)cc4)nn23)cc1` gave FUS yeast rescue inactive, TDP43 rescue -2.3% and Abeta rescue inactive.
Screening Cn1c2ccccc2c2cnn(CC(=O)NCCCN3CCCCC3)c(=O)c21 returned FUS yeast rescue inactive, TDP43 rescue inconclusive and Abeta rescue inactive.
Screening Cc1cccc(/C(N)=N/OC(=O)c2ccco2)c1 returned FUS yeast rescue inactive, aSyn rescue -38.4%, TDP43 rescue 22.4µM* and Abeta rescue inactive.
Cc1cc(Cl)ccc1NC(=O)C1CCCN1C(=O)c1cccs1 (stereo not drawn) was read as FUS yeast rescue inactive, aSyn rescue 10.5%, TDP43 rescue -6.7% and Abeta rescue inactive.
`COc1ccc(-c2csc(N3CCSCC3)n2)cc1` gave FUS yeast rescue inactive, aSyn rescue -3.5%, TDP43 rescue 8.7% and Abeta rescue inactive.
Screening COCCc1nn2c(=O)cc(COC(=O)c3ccc(C(C)(C)C)cc3)nc2s1 returned FUS yeast rescue inconclusive, TDP43 rescue -8.2% and Abeta rescue inactive.
